High-throughput results from PubChem BioAssay.
DT40 TDP1 no CPT: qHTS for Inhibitors of human tyrosyl-DNA phosphodiesterase 1 (TDP1): qHTS in cells in absence of CPT; 15% of 420,000 active; Potency, µM (titrated, usually from 46.2 µM), usual class: inhibitors; AID 686978, 2013; DT40 Tdp1-/- hTDP1 cells, no CPT, ATP luminescence, 48 h; also: nearly all actives have a fitted effect of over 55% in size
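Stably hTDP1-transfected Tdp1-null chicken DT40 cells were treated with library compounds minus camptothecin and grown for at least 48 hr at 37 °C, after which cellular ATP was quantified by luminescence.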
DT40 TDP1 CPT: DT40-hTDP1 cell growth loss with CPT | 12% of 420,000 active | Potency, µM (doses to about 46.2 µM), actives largely listed as inhibitors | AID 686979 | chicken DT40 Tdp1-/-;hTDP1 cells + 20 nM CPT, ATP luminescence, 48 h; also: nearly all actives have a fitted effect of over 55% in size
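Chicken DT40 Tdp1-/- cells complemented with human TDP1, 400 cells/well, exposed to compounds plus 20 nM camptothecin for at least 48 h at 37 C; viability read as ATP content by CellTiter-Glo luminescence.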
RORgamma inh: inhibitors of mouse ROR gamma transcriptional activity; 5.4% of 310,000 active; Drosophila S2 Gal4-RORgamma UAS-luciferase reporter, 20 h; Potency, µM (series often up to 53.6 µM), actives largely listed as inhibitors; P51450; also: nearly all actives have a fitted effect of over 60% in size
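Drosophila S2 cells stably expressing Gal4-DBD/mouse RORγ fusion under metallothionein promoter plus UAS-luciferase; compound 1 h, then 700 uM CuSO4 induction for 20 h at ambient temperature; inhibition read as reduced luminescence.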
VP16 counter: inhibits Gal4-VP16 luciferase reporter, ROR gamma counter-screen. Drosophila S2 Gal4-VP16 UAS-luciferase, luminescence, 20 h. Potency, µM (doses to about 53.6 µM), most hits filed as inhibitors. 3.5% of 310,000 active. AID 2546;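 also: Gal4-VP16 expression switched on by copper sulfate through the metallothionein promoter; nearly all actives have a fitted effect of over 50% in size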
ELG1 repair inh: blocks ELG1-dependent DNA repair in HEK293T cells. HEK293T ELG1-luciferase reporter, luminescence, 16 h; DNA damage induced by 5-fluorouridine. Potency, µM (top dose mostly 46.1 µM), actives largely listed as inhibitors. 2.3% of 330,000 active. AID 504467; also: nearly all actives have a fitted effect of over 55% in size
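HEK293T cells expressing luciferase-tagged ELG1 (2,000/well) received 5-Fluorouridine plus compound or DMSO for 16 hr at 37 °C. Luciferase was read by ONE-Glo luminescence after 30 min at room temperature.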
ALOX12 inh: ALOX12 (human) lipoxygenase inhibition. 1.1% of 580,000 active. AID 1671190. purified 12hLO, xylenol orange hydroperoxide absorbance. Potency, µM (highest dose often 108 µM), actives largely listed as inhibitors
Target sequence (P18054 whole entry, looked up): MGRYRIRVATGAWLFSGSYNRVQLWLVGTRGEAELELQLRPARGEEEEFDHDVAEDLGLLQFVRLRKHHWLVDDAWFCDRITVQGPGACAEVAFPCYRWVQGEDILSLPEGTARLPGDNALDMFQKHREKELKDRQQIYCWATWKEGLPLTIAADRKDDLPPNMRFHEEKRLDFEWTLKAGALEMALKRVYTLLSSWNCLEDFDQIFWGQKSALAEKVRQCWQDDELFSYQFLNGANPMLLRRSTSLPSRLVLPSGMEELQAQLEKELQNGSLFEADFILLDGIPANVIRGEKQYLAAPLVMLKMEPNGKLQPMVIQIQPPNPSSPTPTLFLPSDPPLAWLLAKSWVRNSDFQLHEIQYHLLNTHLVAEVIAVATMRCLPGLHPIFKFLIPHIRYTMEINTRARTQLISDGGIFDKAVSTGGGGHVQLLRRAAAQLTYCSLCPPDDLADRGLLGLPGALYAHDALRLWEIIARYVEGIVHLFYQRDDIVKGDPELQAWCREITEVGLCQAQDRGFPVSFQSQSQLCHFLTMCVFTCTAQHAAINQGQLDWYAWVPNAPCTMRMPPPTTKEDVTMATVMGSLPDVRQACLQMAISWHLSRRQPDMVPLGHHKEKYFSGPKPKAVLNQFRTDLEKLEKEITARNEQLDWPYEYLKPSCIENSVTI
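Purified human 12hLO (150 nM final) in 25 mM Hepes, 0.01% Triton X-100, pH 7.0 was preincubated 15 min at room temperature with compound. Then 40 uM arachidonic acid was added, 30 min. Hydroperoxide was read by Fe-XO absorbance ratio 573/405 nm.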
Each line names hits and unclear results; the compound was inactive in the other large screens. Rows were chosen to be rich in hits. Some 15% of all compounds tested hit in one or more screens of this group. Calls follow the shape of the dose curve; as a rule, active = well fitted curve in the direction sought with a large enough effect; inconclusive = small, poorly fitted or top-dose-only effect, or another doubt; inactive = no such curve, though single readings can be large; an effect the other way counts as inactive or inconclusive.

CCOC(=O)N1CCN(c2ccc(C(=O)CC)cc2F)CC1	DT40 TDP1 no CPT inconclusive, DT40 TDP1 CPT inconclusive, ELG1 repair inh inconclusive
C(=C\c1ccccc1)/CN1CCN(C(c2cccc3ccccc23)c2nnnn2C2CCCC2)CC1 (configuration not stated)	DT40 TDP1 no CPT 9.2µM, DT40 TDP1 CPT 20.6µM (no result: RORgamma inh, VP16 counter, ELG1 repair inh)
COc1ccc(C(CNC(=O)c2ccc(S(=O)(=O)N3CCCC3)cc2)N(C)C)cc1OC (configuration not stated)	DT40 TDP1 CPT inconclusive
Cc1cc2ccccc2c[n+]1C1CCCCC1	DT40 TDP1 no CPT 0.71µM, DT40 TDP1 CPT 1.4µM (no result: RORgamma inh, VP16 counter, ELG1 repair inh, ALOX12 inh)
CC(C)CCCNC(=O)NC(C)c1ccc(C#N)cc1 (configuration not stated)	none (no result: DT40 TDP1 no CPT, DT40 TDP1 CPT, RORgamma inh, VP16 counter, ELG1 repair inh)
Cc1ccc(CNC(=O)c2ccc(-c3nc(CS(=O)(=O)c4ccc(C)cc4)c(C)o3)cc2)cc1	DT40 TDP1 no CPT 7.3µM, DT40 TDP1 CPT 13µM (no result: RORgamma inh, VP16 counter, ELG1 repair inh)
COc1ccc(-c2csc3ncnc(N4CCN(S(=O)(=O)c5ccc(C(C)=O)cc5)CC4)c23)cc1	DT40 TDP1 no CPT inconclusive, DT40 TDP1 CPT inconclusive, ELG1 repair inh inconclusive (no result: RORgamma inh, VP16 counter)
CN(c1ccccc1)S(=O)(=O)c1cccc(NC(=O)CSc2n[nH]c(N)n2)c1	DT40 TDP1 no CPT 9.2µM, DT40 TDP1 CPT 9.2µM, RORgamma inh inconclusive, VP16 counter 7.08µM, ELG1 repair inh 20.6µM
COc1ccc(-c2noc(N3CCC(C(=O)NCc4ccccc4Cl)CC3)n2)cc1	DT40 TDP1 no CPT 26µM, DT40 TDP1 CPT 16µM, ELG1 repair inh inconclusive
Cc1c(CCC(=O)NCCCn2ccnc2)c(=O)oc2cc3oc4c(c3cc12)CCCC4	DT40 TDP1 no CPT 10µM, DT40 TDP1 CPT 9.2µM, RORgamma inh 1.3µM, VP16 counter 16µM
OC(c1ccccc1)(C1CCCCC1)C(CN1CCOCC1)c1ccccc1 (configuration not stated)	DT40 TDP1 no CPT 23.1µM, DT40 TDP1 CPT 18.4µM, RORgamma inh inconclusive, ALOX12 inh inconclusive
CCOC(=O)c1c(C)[nH]c(C(=O)CN(C)Cc2cccc(F)c2)c1C	none (no result: DT40 TDP1 no CPT, DT40 TDP1 CPT, RORgamma inh, VP16 counter, ELG1 repair inh)
O=C(O)c1[nH]ncc1CN1CCc2[nH]nc(-c3ccc(-c4ccccc4)cc3)c2C1	none (no result: DT40 TDP1 no CPT, DT40 TDP1 CPT, RORgamma inh, VP16 counter, ELG1 repair inh)
CCC(C)(C)c1ccc(OCCCC[n+]2cccc(C)c2)c(C(C)(C)CC)c1	DT40 TDP1 no CPT 0.92µM, DT40 TDP1 CPT 0.581µM, RORgamma inh inconclusive, VP16 counter 12.6µM, ELG1 repair inh 7.3µM, ALOX12 inh inconclusive
O=C(Nc1cnc(-c2ccc(Cl)cc2)nc1)C1CCC1	none (no result: DT40 TDP1 no CPT, DT40 TDP1 CPT, RORgamma inh, VP16 counter, ELG1 repair inh)
CC1(C)CC(CC(=O)N2CCCC2)(c2ccc(Cl)cc2)CCO1 (configuration not stated)	none (no result: DT40 TDP1 no CPT, DT40 TDP1 CPT, RORgamma inh, VP16 counter, ELG1 repair inh)
CCCn1c(C)cnc1CC1CCN(S(=O)(=O)c2ccc3c(c2)CCC3)C1 (configuration not stated)	none (no result: DT40 TDP1 no CPT, DT40 TDP1 CPT, RORgamma inh, VP16 counter, ELG1 repair inh)
Cc1cc(NC(=O)CCC(=O)N(Cc2ccco2)C(C(=O)NC2CCCC2)c2ccccc2C)no1 (configuration not stated)	DT40 TDP1 no CPT 23.1µM, DT40 TDP1 CPT 23.1µM, RORgamma inh inconclusive, ELG1 repair inh inconclusive
Cc1cccc2cc(CN(CC3CCCO3)S(=O)(=O)c3ccccc3)c(=O)[nH]c12 (configuration not stated)	DT40 TDP1 no CPT inconclusive, DT40 TDP1 CPT inconclusive
CC(C)[C@H](NC(=O)c1ccc(C(C)(C)C)cc1)C(=O)N1CCN(Cc2ccc3c(c2)OCO3)CC1	DT40 TDP1 no CPT 3.7µM, DT40 TDP1 CPT 3.7µM, ELG1 repair inh 16µM (no result: RORgamma inh, VP16 counter)
c1ccc2c(c1)c1c(c3ccccc32)CN2CCCC2C1 (configuration not stated)	DT40 TDP1 no CPT 8.2µM, DT40 TDP1 CPT 5.2µM, ALOX12 inh inconclusive (no result: RORgamma inh, VP16 counter, ELG1 repair inh)
O=C(NCc1ccco1)C1CCCN1C(=O)Nc1ccc(Cl)cc1 (configuration not stated)	DT40 TDP1 no CPT 16.4µM, DT40 TDP1 CPT inconclusive
O=C1CCN(Cc2ccc(Br)cc2)CCN1[C@H](CO)Cc1ccccc1	DT40 TDP1 no CPT inconclusive, DT40 TDP1 CPT 20µM
Cc1cc2ncc(C(=O)NCC(F)F)cn2n1	none (no result: DT40 TDP1 no CPT, DT40 TDP1 CPT, RORgamma inh, VP16 counter, ELG1 repair inh)
CC(C)C(C)NC(=O)COc1ccc(Sc2ccc(OCC(=O)NC(C)C(C)C)cc2)cc1 (configuration not stated)	DT40 TDP1 no CPT 8.2µM, DT40 TDP1 CPT 12µM, RORgamma inh inconclusive, VP16 counter inconclusive, ELG1 repair inh 8.2µM
